# Laboratory results reported in PubChem BioAssay (NCATS).
# “And” between values parts separate entries of the source, which are not always exact repeats. Equal entries are not always repeated. Values without a mark were called inactive. Results filed as inconclusive are left out. Entries that show only a call come without a potency. The source made the active and inactive calls. Unless noted, the call rests on the fitted dose curve; in most records, active means well fitted curve in the direction sought with a large enough effect; inconclusive means small, poorly fitted or top-dose-only effect, or another doubt; inactive means no such curve, though single readings can be large; an effect the other way counts as inactive or inconclusive.
# Experiments:
# [1] = AP1 Signaling Pathway (AID 357; active means well fitted curve in either direction with a large enough effect, not every such curve was filed as active;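 further: ME-180 reporter cells stimulated with EGF at its EC50 level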)
# In short: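 A ratiometric CCF4 readout (405 nm excitation; 460 and 530 nm emission) quantified AP-1-driven beta-lactamase in ME-180 cells after 5 h with compound and EC50 EGF; AC50 values were derived for activators and inhibitors.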
# [2] = target: Cytochrome P450 1A2 (Homo sapiens) (UniProt P05177); assay: p450-cyp1a2 (AID 410; calls by dose curve; further: potency means the concentration at half of the fitted maximal effect)
# In short: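 O-Demethylation of luciferin 6' methyl ether by human CYP1A2 is monitored as luciferase luminescence. Substrate sits at Km (100uM); enzyme is 20nM. Values are scaled to 57 uM furafylline as maximal inhibition.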
# [3] = NFAT Signaling Pathway (AID 444; active means well fitted curve in either direction with a large enough effect, not every such curve was filed as active;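 further: carbachol stimulus at about its EC50 of 1 µM final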); conditions: Jurkat NFAT-bla M1, carbachol, beta-lactamase ratio, 5 h; at 38 µM (top of the series)
# In short: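 Jurkat cells carrying an NFAT-driven β-lactamase reporter and co-transfected muscarinic M1 receptor were treated with compound plus carbachol (1 uM final, an EC50 level) for 5 h at 37 °C. CCF4 loading followed for 1 h at RT; 460/530 nm ratio gave %activity.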
# [4] = Stat Signaling Pathway (AID 446; active means well fitted curve in either direction with a large enough effect, not every such curve was filed as active;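 further: ME-180 cervical cancer cells given 40 pM IL-6 alongside compound; SIE-controlled beta-lactamase reporter measured as 460/530 nm FRET emission ratio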)
# In short: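 Compound effects on IL-6-induced STAT reporter activity were measured in ME-180 cells. After overnight culture, cells were co-treated with 40 pM IL-6 for 5 hrs before beta-lactamase substrate loading at room temperature.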
# [5] = target: Glucocorticoid receptor (Homo sapiens) (UniProt P04150); assay: GR-GFP Redistribution (AID 450;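 active means compounds whose dose series gives a full or clear partial fitted curve of increased nuclear translocation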; further: potency means the concentration at half of the fitted maximal effect); conditions: U2OS GR-GFP nuclear translocation, laser cytometry, 2 h
# [6] = target: Glucocorticoid receptor (Homo sapiens) (UniProt P04150); assay: GR-EFC Redistribution (AID 451; calls by dose curve; further: potency means the concentration at half of the fitted maximal effect); conditions: CHO-K1 GR-EFC translocation, beta-gal luminescence, 2 h
# In short: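 CHO-K1 cells stably expressing nuclear-localized β-gal enzyme acceptor and GR fused C-terminally to the enzyme donor fragment; ligand-driven nuclear translocation restores β-gal by complementation. Compounds titrated up to 46 uM final, 2 h at 37 °C; luminescence read.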
# [7] = target: Mitogen-activated protein kinase 10 (Mus musculus) (UniProt Q61831); assay: JNK3 AlphaScreen Assay (AID 530; active means well fitted curve in either direction with a large enough effect, not every such curve was filed as active;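 further: kinase came from lysate of stimulated human HepG2 cells; signal reports phosphorylation of biotinylated GST-cJun 1-79 at Ser73 with 10 µM ATP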)
# In short: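 Phosphorylation of biotinylated GST-cJun(1-79) at Ser73 is measured by AlphaScreen proximity luminescence. Enzyme is JNK3 in HepG2 lysates activated with interleukin-1beta and tumor necrosis factor alpha; ATP is 10 uM final.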
# [8] = target: 3',5'-cyclic-AMP phosphodiesterase 4B (Homo sapiens) (UniProt Q07343); assay: qHTS Assay for Inhibitors of PDE-IV (AID 607; active means well fitted activation curve with a large enough effect in the main read-out, with a control signal flat, not every such curve was filed as active)
# In short: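 ACTOne HEK293 cells carry a modified cAMP-gated CNG channel and express endogenous PDE4; plated 1000 cells/well, compounds up to 22.9 uM final. Membrane-potential dye fluorescence (ex 535/em 590) was read; parental cells received 10 uM forskolin + 100 uM RO 20-1724.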
# [9] = target: Guanine nucleotide-binding protein G(i) subunit alpha-1 (Homo sapiens) (UniProt P63096); assay: qHTS Assay for Inhibitors of RGS12 GoLoco Motif Activity (Green Fluorophore) (AID 879);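 further: negative values mean loss of peptide binding seen as reduced polarization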
# In short: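 A drop in FITC polarization marked displacement of the FITC-tagged RGS12 GoLoco peptide (10 nM) from Gαi1 (50 nM). Compounds were incubated 10 min at room temperature in Tris pH 7.5 buffer containing 150 mM NaCl, 0.1 mM GDP and 0.05% NP40; unlabeled peptide titration served as control.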
# [10] = target: Cytochrome P450 3A4 (Homo sapiens) (UniProt P08684); assay: qHTS Assay for Activators of Cytochrome P450 3A4 (AID 885); further: nearly all actives have a fitted effect of over 65% in size
# In short: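 CYP3A4 activity: Luciferin-PPXE O-dealkylation, 25uM substrate, 200mM KPO4, RT throughout. Read-out is luciferase luminescence; higher values reflect activation.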
# [11] = target: Cytochrome P450 2D6 (Homo sapiens) (UniProt P10635); assay: qHTS Assay for Inhibitors and Substrates of Cytochrome P450 2D6 (AID 891); further: potency means the concentration at half of the fitted maximal effect; nearly all actives have a fitted effect of over 60% in size
# In short: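 Luminescent read-out of luciferin formed by 5 nM human CYP2D6 demethylating 30 uM Luciferin-ME EGE (Km level) over 60 min at room temperature after NADPH regeneration addition. Data normalized to full inhibition by 1.43 uM quinidine.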
# [12] = qHTS Assay for Identification of Small Molecule Antagonists for NFkB Signaling Pathway (AID 895; active means well fitted inhibition curve with a large enough effect in the signal ratio, with a control signal flat, not every such curve was filed as active; the % refers to the signal ratio)
# In short: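 NFkB-bla ME-180 cervical carcinoma cells with beta-lactamase reporter under NFkB response element; compounds added, then TNF alpha at 10 pM final (EC50), 5 h at 37 C. LiveBLAzer substrate 2 h, room temperature; emission 460/530 nm at 405 nm excitation.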
# [13] = target: Muscarinic acetylcholine receptor M1 (Rattus norvegicus) (UniProt P08482); assay: qHTS Assay for Antagonists of Acetylcholine Muscarinic M1 Receptor: Measurement of IP-One Response (AID 944); further: nearly all actives have a fitted effect of over 75% in size
# In short: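 Antagonist mode with rat M1 receptor transfected into CHO cells. Compound is added first for 10 min, carbachol at its EC80 follows for 30 min, and lysis reagents then allow TR-FRET detection of accumulated IP1.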
# [14] = target: Pyruvate kinase (Leishmania mexicana) (UniProt Q27686); assay: qHTS Validation Assay for Inhibitors of Leishmania Mexicana Pyruvate Kinase (AID 945)
# In short: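 The enzyme is a highly purified E451W mutant of LmPYK used at 0.2 nM. It converts 0.5 mM PEP and 0.1 mM ADP over 1 h at room temperature; product ATP is quantified by luciferase luminescence relative to DMSO controls.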
# [15] = target: Pyruvate kinase PKM (Homo sapiens) (UniProt P14618); assay: qHTS Assay for Activators of Human Muscle Pyruvate Kinase (AID 954; active means well fitted curve in the direction sought with a large enough effect, not every such curve was filed as active)
# In short: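 A coupled luminescent readout tracked ATP made from ADP by purified PKM2. Final conditions included 0.1 nM enzyme, PEP and ADP at 0.5 and 0.1 mM, pH 7.2 imidazole buffer with BSA, and a one-hour room-temperature reaction.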
# [16] = target: Alpha-galactosidase (Coffea arabica) (UniProt Q42656); assay: Counterscreen for Glucocerebrosidase Inhibitors: qHTS Assay for Coffee Bean alpha-Galactosidase at pH 4.5 (AID 957)
# In short: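 Enzyme is added first (2 nM final), then compounds titrated from 0.7 nM to 77 uM, then 80 uM 4-methylumbelliferyl alpha-D-galactopyranoside; after 20 min at room temperature a pH 10 NaOH/glycine stop precedes fluorescence reading at 365/440 nm.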
# [17] = target: Alpha-galactosidase A (Homo sapiens) (UniProt P06280); assay: Counterscreen for Glucocerebrosidase Inhibitors: qHTS Assay for Human alpha-Galactosidase at pH 4.5 (AID 992)
# In short: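 Citrate buffer pH 4.5, Tween-20 0.005%. Enzyme 2 nM, substrate 80 uM, 20 min RT. Stop pH 10. Fluorescence Ex 365/Em 440. AC50 by Hill fit.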
# [18] = target: alpha-glucosidase (Oryza sativa, rice) (UniProt Q653V4); assay: Counterscreen for Glucocerebrosidase Inhibitors: qHTS Assay for Rice alpha-Glucosidase at pH 5.0 (AID 997)
# In short: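 Endpoint fluorogenic assay at pH 5.0: compounds (0.7 nM to 77 uM) titrated against 4 nM rice enzyme and 400 uM 4-MU-alpha-glucoside for 20 min at room temperature; NaOH/glycine stop, read ex 365/em 440 nm, Hill-fitted AC50.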
# [19] = target: Alpha-galactosidase (Coffea arabica) (UniProt Q42656); assay: Counterscreen for Glucocerebrosidase Inhibitors: qHTS Assay for Coffee Bean alpha-Galactosidase at pH 5.9 (AID 998)
# In short: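 In 50 mM citric acid pH 5.9 with 0.005% Tween-20, coffee bean enzyme hydrolyses 80 uM 4-MU alpha-D-galactopyranoside over 20 min at RT. Activity is normalized to controls; AC50 comes from Hill-modelled concentration-response data.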
# [20] = target: DNA dC->dU-editing enzyme APOBEC-3G (Homo sapiens) (UniProt Q9HC16); assay: qHTS for inhibitors of Vif-A3G interactions: Validation (AID 588379)
# In short: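 Yellow fluorescence (Ex 488, Em 500-530) of Vif-coexpressing HeLa A3G-eYFP cells, scanned by Acumen cytometer, reports blocked A3G degradation. Cells plated at 700/well overnight at 37 deg C before compound addition, then a further overnight compound incubation at 37 deg C.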
# [21] = system: Zika virus NS2B-NS3 protease; assay: Primary screen GU AMC qHTS for Zika virus inhibitors (AID 1347154); further: nearly all actives have a fitted effect of over 70% in size; further: potency means the concentration at half of the fitted maximal effect
# In short: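 Unlinked Zika NS2B hydrophilic domain/NS3 protease domain noncovalent complex (25 nM final) in 10 mM Tris-HCl pH 8.0, 0.01% Tween 20, with AMC peptide substrate. Fluorescence (ex 340, em 450 nm) change over 15 min, room temperature; percent inhibition fitted to 4-parameter Hill equation.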
# [22] = Counterscreen qHTS for small molecule stabilizers of the endoplasmic reticulum resident proteome: GLuc-NoTag assay (AID 1508627)
# In short: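 Secreted GLuc lacking the SERCaMP modification is measured in SH-SY5Y cells exposed to compound for 19 h and then to thapsigargin (100 nM, 4 h) to deplete ER calcium; hits retested at 11 concentrations, up to 76.6 uM.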
# [23] = Primary qHTS for small molecule stabilizers of the endoplasmic reticulum resident proteome: Secreted ER Calcium Modulated Protein (SERCaMP) assay (AID 1508630)
# In short: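 The SH-SY5Y reporter protocol was run at 3 concentrations up to 38.3 uM (primary) or 11 concentrations (follow-up): 16 h compound, 100 nM thapsigargin for 4 h, then extracellular luciferase luminescence.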
# [24] = Confirmatory qHTS for small molecule stabilizers of the endoplasmic reticulum resident proteome: Secreted ER Calcium Modulated Protein (SERCaMP) assay (AID 1508628); further: potency means the concentration at half of the fitted maximal effect; nearly all actives have a fitted effect of over 40% in size
# In short: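 Reporter secretion upon ER calcium depletion (100 nM thapsigargin, 4 h, 37C) is measured as medium luminescence with coelenterazine, after 16 h compound pretreatment of SH-SY5Y-GLuc-SERCaMP cells; primary at three concentrations up to 38.3 uM, follow-up at 11 (up to 76.6 uM).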
# Sequence of Glucocorticoid receptor (Homo sapiens) (P04150 whole entry, looked up, the tested form may be a part): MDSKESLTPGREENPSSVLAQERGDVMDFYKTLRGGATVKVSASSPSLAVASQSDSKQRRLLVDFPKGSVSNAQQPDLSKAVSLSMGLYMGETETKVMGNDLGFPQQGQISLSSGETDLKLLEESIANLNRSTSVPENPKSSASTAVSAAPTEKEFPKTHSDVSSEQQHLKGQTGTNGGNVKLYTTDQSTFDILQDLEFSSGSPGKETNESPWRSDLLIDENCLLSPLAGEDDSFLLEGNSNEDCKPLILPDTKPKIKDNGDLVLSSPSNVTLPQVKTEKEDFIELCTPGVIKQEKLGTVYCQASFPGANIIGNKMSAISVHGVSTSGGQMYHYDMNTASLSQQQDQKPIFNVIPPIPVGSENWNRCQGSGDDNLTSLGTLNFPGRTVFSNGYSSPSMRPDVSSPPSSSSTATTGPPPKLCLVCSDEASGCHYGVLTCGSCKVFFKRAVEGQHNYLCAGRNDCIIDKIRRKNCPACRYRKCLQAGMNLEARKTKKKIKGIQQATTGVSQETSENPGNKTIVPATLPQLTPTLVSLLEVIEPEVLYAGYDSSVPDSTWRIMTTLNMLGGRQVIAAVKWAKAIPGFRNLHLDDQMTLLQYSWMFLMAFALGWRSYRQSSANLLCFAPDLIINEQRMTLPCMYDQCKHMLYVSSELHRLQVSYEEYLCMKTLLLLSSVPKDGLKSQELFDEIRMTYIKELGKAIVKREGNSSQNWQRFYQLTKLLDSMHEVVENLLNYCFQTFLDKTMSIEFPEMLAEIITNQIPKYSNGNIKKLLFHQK
# Sequence of Cytochrome P450 1A2 (Homo sapiens) (P05177 whole entry, looked up): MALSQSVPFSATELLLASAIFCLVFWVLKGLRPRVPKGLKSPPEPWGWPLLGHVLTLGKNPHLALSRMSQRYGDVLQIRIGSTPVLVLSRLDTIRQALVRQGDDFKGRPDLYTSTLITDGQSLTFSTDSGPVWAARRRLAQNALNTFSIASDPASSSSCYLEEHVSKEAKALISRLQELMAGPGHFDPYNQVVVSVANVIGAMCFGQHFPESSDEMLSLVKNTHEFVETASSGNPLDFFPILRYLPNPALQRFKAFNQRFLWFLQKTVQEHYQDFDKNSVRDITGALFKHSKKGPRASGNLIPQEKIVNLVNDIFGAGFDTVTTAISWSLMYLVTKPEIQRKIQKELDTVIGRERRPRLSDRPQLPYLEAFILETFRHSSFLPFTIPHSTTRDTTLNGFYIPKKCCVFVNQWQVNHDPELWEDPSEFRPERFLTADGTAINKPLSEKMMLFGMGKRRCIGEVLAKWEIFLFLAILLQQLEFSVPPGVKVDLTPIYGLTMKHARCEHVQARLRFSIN
# Sequence of Alpha-galactosidase (Coffea arabica) (Q42656 whole entry, looked up): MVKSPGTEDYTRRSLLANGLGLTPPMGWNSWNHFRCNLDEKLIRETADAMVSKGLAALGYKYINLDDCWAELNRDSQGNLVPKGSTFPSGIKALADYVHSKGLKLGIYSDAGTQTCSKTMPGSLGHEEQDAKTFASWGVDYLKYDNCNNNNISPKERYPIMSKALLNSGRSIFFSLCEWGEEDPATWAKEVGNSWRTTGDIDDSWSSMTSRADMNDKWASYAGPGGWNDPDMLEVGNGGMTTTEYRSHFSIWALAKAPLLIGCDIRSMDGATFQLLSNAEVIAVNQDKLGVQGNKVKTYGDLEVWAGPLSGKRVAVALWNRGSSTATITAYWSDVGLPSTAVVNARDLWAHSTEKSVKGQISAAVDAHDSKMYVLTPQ
# Sequence of Cytochrome P450 3A4 (Homo sapiens) (P08684 whole entry, looked up): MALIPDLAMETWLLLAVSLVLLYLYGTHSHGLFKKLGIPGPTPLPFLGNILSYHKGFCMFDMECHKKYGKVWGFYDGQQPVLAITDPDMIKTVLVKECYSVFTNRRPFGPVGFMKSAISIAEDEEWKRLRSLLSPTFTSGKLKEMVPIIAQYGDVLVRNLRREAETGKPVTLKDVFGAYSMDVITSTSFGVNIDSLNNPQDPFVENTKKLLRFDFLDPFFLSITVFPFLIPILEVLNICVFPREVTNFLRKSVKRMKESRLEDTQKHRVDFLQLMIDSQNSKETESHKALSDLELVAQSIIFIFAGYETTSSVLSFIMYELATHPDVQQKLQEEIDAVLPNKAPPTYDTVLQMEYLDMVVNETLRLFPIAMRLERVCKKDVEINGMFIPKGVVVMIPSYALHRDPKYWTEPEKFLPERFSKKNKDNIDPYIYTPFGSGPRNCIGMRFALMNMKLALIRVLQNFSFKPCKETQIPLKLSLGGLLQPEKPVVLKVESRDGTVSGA
# Sequence of Pyruvate kinase (Leishmania mexicana) (Q27686 2-499 E452W): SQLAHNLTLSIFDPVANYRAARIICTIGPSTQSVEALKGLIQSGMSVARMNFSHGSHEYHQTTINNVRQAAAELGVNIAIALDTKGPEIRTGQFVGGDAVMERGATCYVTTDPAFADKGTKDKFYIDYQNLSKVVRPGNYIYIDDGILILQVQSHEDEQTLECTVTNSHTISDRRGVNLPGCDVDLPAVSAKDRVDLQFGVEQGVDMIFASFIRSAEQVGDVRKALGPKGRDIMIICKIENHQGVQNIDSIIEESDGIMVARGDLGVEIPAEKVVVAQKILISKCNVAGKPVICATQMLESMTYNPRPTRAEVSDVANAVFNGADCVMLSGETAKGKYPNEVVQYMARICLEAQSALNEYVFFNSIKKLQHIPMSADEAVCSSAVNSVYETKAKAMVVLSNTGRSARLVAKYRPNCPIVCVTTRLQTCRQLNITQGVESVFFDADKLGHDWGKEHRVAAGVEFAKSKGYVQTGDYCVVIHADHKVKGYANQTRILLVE
# Sequence of 3',5'-cyclic-AMP phosphodiesterase 4B (Homo sapiens) (Q07343 whole entry, looked up): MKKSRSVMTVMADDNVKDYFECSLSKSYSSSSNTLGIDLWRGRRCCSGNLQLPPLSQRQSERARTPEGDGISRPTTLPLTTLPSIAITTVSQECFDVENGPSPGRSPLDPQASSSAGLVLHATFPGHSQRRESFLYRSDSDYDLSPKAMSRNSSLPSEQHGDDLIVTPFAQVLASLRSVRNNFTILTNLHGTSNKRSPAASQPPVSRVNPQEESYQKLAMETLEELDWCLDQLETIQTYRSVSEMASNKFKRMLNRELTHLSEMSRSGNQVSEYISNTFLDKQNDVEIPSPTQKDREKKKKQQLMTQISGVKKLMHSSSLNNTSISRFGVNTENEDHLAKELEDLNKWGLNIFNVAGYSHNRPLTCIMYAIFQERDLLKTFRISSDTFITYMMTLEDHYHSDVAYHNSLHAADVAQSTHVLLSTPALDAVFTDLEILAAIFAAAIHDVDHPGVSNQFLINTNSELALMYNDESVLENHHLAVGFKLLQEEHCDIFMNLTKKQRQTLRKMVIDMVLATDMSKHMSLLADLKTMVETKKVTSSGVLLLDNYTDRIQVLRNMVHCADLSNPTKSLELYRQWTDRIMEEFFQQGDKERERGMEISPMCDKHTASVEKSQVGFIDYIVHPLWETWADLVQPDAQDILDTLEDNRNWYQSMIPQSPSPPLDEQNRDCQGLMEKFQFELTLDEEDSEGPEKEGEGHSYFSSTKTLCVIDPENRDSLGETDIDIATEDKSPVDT
# Sequence of Alpha-galactosidase A (Homo sapiens) (P06280 whole entry, looked up): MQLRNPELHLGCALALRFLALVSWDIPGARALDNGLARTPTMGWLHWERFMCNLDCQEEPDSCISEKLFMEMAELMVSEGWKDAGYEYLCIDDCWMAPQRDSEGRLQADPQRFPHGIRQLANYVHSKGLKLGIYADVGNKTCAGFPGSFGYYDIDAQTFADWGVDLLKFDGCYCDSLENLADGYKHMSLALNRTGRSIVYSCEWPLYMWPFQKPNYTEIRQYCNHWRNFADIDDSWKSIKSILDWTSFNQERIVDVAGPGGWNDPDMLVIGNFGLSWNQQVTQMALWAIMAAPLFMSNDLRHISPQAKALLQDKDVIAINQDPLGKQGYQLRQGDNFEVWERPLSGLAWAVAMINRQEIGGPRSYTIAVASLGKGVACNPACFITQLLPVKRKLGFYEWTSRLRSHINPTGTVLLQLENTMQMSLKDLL
# Sequence of DNA dC->dU-editing enzyme APOBEC-3G (Homo sapiens) (Q9HC16 whole entry, looked up): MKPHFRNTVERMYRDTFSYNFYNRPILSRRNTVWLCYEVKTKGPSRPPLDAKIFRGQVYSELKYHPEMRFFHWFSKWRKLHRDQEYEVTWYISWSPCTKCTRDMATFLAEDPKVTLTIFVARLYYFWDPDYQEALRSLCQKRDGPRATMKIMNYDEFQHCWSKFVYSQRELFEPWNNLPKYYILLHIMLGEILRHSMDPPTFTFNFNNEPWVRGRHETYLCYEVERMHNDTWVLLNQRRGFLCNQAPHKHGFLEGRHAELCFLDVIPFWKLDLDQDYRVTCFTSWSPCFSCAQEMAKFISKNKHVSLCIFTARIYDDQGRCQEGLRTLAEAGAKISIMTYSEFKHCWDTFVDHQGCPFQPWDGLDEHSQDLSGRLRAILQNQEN
# Sequence of Guanine nucleotide-binding protein G(i) subunit alpha-1 (Homo sapiens) (P63096 whole entry, looked up): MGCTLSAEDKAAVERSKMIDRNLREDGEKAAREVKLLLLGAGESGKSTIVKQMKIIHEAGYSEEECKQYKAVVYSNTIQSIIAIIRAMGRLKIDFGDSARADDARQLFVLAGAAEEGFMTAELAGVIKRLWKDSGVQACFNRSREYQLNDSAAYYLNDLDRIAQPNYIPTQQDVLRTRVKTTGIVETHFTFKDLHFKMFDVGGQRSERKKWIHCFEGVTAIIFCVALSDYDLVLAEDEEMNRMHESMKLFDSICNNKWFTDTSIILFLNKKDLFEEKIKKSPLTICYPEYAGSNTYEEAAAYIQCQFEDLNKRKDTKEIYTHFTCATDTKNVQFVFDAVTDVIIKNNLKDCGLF
structure (smiles),measurement,setting,value
C[C@H](N)Cc1c[nH]c2ccc(OCc3cccs3)cc12,outcome,[1],inactive
same,Potency,[2],1.58 µM (active) and 126 nM (active)
same,"activity change, negative = inhibition",[3],7.25%
same,outcome,[4],inactive
same,Potency,[5],> 46 µM
same,Potency,[6],> 46 µM
same,outcome,[7],inactive
same,Potency,[8],inactive
same,outcome,[9],inactive
same,Potency,[10],inactive
same,Potency,[11],0.794 µM (active)
same,Potency,[12],inactive
same,Potency,[13],inactive
same,outcome,[14],inactive
same,outcome,[15],inactive
same,outcome,[16],inactive
same,outcome,[17],inactive
same,outcome,[18],inactive
same,outcome,[19],inactive
same,Potency,[20],inactive
same,Potency,[21],inactive
same,Potency,[22],inactive
COc1ccc2c(c1O)-c1cc(O)cc3c1[C@@H](C2)N(C)CC3,Potency,[21],29.9 µM (active)
same,Potency,[23],inactive
CCC(Oc1ccc(Cl)cc1)C(=O)OC1CC2CCC(C1)N2C (stereo unspecified),Potency,[21],inactive
same,Potency,[24],8.91 µM (active)
